The list is not random: actives were taken first. Their share in the collection is about 2.6%.
FLuc inh = firefly luciferase inhibition; P08659; purified firefly luciferase, luminescence, 8 min; Potency, µM (highest dose often 57.1 µM), for the others: at the highest dose activity change, negative = inhibition, most hits filed as inhibitors; 72,000 compounds, 2.2% hits; further: potency means the concentration at half of the fitted maximal effect; on the % scale 0 is the no-effect control and ±100 the full control effect; nearly all actives have a fitted effect of over 40% in size
Target sequence (P08659 whole entry, looked up): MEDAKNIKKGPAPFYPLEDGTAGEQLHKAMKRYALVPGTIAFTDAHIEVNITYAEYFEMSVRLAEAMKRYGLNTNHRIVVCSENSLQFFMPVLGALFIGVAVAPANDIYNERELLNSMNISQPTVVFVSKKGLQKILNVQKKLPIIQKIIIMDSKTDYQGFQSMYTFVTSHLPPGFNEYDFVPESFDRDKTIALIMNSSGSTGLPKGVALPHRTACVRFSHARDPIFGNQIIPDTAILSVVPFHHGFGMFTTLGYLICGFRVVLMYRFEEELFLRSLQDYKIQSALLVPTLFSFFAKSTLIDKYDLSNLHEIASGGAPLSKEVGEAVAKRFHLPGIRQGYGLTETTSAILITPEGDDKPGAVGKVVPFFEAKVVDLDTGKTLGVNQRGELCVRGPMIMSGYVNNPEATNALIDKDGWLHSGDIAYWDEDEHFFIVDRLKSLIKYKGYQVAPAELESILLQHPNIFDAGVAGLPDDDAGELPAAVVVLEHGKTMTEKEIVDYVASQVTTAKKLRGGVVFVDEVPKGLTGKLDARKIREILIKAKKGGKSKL
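Titration-based qHTS; buffer 50 mM imidazole pH 7.2, 50 mM KCl, 7 mM MgCl2, 10 uM ATP, 0.01% Tween 20, 0.05% BSA; luciferase/luciferin detector mix added after compound; 8 min, ambient; luminescence.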
HBB splice mod = modulators of hemoglobin beta chain splicing; AID 925; HBB splicing reporter cell assay, activation; EGFP reporter with mutant IVS2-654 intron; response scale: normalised to 500 nM splice-correcting PNA; 65,000 compounds, 0.06% hits; Potency, µM (series often up to 46.1 µM), without a hit: at the highest dose activation, usual class: activators; further: potency means the concentration at half of the fitted maximal effect; 0% is about no effect
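HeLa cells stably expressing EGFP interrupted by mutant beta-globin intron 2 (IVS2-654), 500/well in 2% FCS. Treated with compound for 2 days at 37C. Splicing correction scored as total well GFP intensity (488 nm excitation, 500-520 nm emission); 500 nM antisense PNA served as control.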
PK Bst = alters activity of Bacillus stearothermophilus pyruvate kinase. 51,000 compounds, 1.2% hits. Potency, µM. AID 361. purified pyruvate kinase, luminescence ATP production; ribose 5-phosphate activator present at AC10; in the data active means potency below about 11 µM; inconclusive means mostly about 12 µM to 25 µM;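 the screen sought inhibitors and activators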;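 further: potency means the concentration at half of the fitted maximal effect; scaled between full activation by ribose 5 phosphate and full inhibition by luteolin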
GFP derepression = epigenetic GFP locus derepression in mouse cells. mouse C127i GFP locus derepression, cytometry, 30 h. Potency, µM (doses to about 46.1 µM), inactives show at the top dose GFP derepression (activation). 68,000 compounds, 0.09% hits; further: % of control where 0% means no effect
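Read-out is the number of GFP-positive cells, scored as fluorescent objects 20 to 120 um wide, reflecting derepression of a silenced CMV-GFP reporter in murine C127i cells after 30 h compound exposure at 37 C.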
* hit, by the source's call; i = inactive; ? = inconclusive; . = no result shown; [ ] = remark or other dose. Unless noted, the call rests on the fitted dose curve; in most records, active means well fitted curve in the direction sought with a large enough effect; inconclusive means small, poorly fitted or top-dose-only effect, or another doubt; inactive means no such curve, though single readings can be large; an effect the other way counts as inactive or inconclusive.

SMILES	FLuc inh	HBB splice mod	PK Bst	GFP derepression
O=C(Nc1ccccc1)Nc1ccccn1	-25%	-2%	.	6%
COc1ccc(C(=O)NCCn2ccc3ccccc32)cc1OC	10µM*	-2%	.	.
Cc1nc2nc(-c3ccccc3)cn2nc1C	13µM*	-1%	i	-1%
Clc1nc(NCCc2ccccc2)c2ncn(-c3ccccc3)c2n1	1%[11.4 µM]	-2%[9.22 µM]	.	9%[9.22 µM]
O=C(Nc1ccc2c(c1)CCC2)c1cnccn1	25µM*	4%	.	6%
N#Cc1nc(-c2ccc(OCc3ccc(Cl)cc3)cc2)oc1N1CCOCC1	1%	1%	>57	0%
CN(C)c1ccc(NC(=O)CN2CCN(S(=O)(=O)c3cc(Cl)ccc3Cl)CC2)cc1	0%	0%	9.4*	4%
CCN(CC)c1ccc2cc(-c3nc4ccccc4[nH]3)c(=O)oc2c1	0.04µM*	0.79µM*	.	0.16µM*
CCn1c(COc2ccc(C)cc2)nnc1SCC(=O)Nc1ccc2c(c1)OCCO2	-2%	0%[57.5 µM]	>57	-3%
NCCNC[C@H](O)CO	1%[11.4 µM]	5%[9.22 µM]	.	7%[9.22 µM]
O=C(CSc1ncccc1-c1nc2ccccc2[nH]1)NCc1ccco1	?	-2%	.	4%
COC(=O)C(/C=C/C(C)Cc1cc(Br)cc(OCc2ccccc2)c1OC)OCc1ccccc1 (stereo unspecified)	.	-2%[9.22 µM]	.	.
Clc1ccc(-c2nnc(-c3ccco3)o2)cc1	-18%	0%	4*	0%
O=C(O)CC(NC(=O)c1ccccc1NC(=O)c1ccccc1)C(=O)O (stereo unspecified)	-6%	0%[9.22 µM]	.	-2%
Cc1ccc(NC(=O)c2noc3c2CCCCC3)cc1	13µM*	2%	.	2%
CCc1ccc(NC(=O)c2cccnc2)cc1	-18%	4%	>57	-1%
CCOc1ccc(-c2nnc(-c3ccncc3)o2)cc1	-21%	.	2.1*	-2%
CCn1c(CCCc2nc3c([nH]2)c(=O)n(C)c(=O)n3C)nc2c1c(=O)n(C)c(=O)n2C	4%[11.4 µM]	2%[9.22 µM]	.	6%[9.22 µM]
CCc1c(-c2ccccc2)nc2nc(C)c(C)nn12	-12%	0%	.	-7%
CN(C)c1ccc(/C=N\NC(=O)c2cnc3ccccc3c2)cc1	-13%[11.4 µM]	1%[9.22 µM]	.	6%[9.22 µM]
COc1ccc(N/C=C(\C#N)c2nc3ccccc3n2C)c(OC)c1	4µM*	.	10*	-6%[20.6 µM]
Cn1c(SCc2nc3ccccc3s2)nnc1-c1cccs1	-4%	0%	>57	2%
CC1(C)Cc2nc3sc4c(SCC(=O)NCc5ccco5)ncnc4c3cc2CO1	5µM*	1%	i	7%
CC(=O)Nc1ccc2nc(-c3cccnc3)[nH]c2c1	-12%	.	>57	-5%
COc1ccc(-c2cn3cc(C)ccc3n2)cc1OC	2.5µM*	-2%	1.8*	-1%
SMILES	FLuc inh	HBB splice mod	PK Bst	GFP derepression
O=S(=O)(c1cccc2cccnc12)N1CCc2ccccc21	2%	1%[57.5 µM]	1.4*	2%
C=CCOC(=O)C(C(C)=O)C(NC(=O)OC)c1cccs1 (stereo unspecified)	.	0%[9.22 µM]	.	.
O=C(O)c1ccc(CO)o1	.	0%	.	.
CN1CCN(c2ccnc(-c3cccnc3)n2)CC1	1%[2.29 µM]	1%	.	0%[9.22 µM]
CN(N=O)c1ccc(/C=C\c2ccnc3ccccc23)cc1	3%[11.4 µM]	2%[9.22 µM]	.	3%[9.22 µM]
CCN(CC)c1ccc(NC(=O)c2ccc(Br)o2)cc1	10µM*	0%[0.0738 µM]	.	0%
O=C(Nc1ccccn1)c1ccc2ccccc2n1	3.2µM*	0%	9*	1%
CCN(CC)c1ccc(NS(=O)(=O)c2ccc3c(c2)oc(=O)n3C)c(C)c1	2%	-1%	.	-5%
O=C(Nc1cccc(Br)c1)c1cc2ccccc2o1	7.9µM*	0%	.	-2%
CCNc1ncc2nc(-c3ccc(OC)cc3)c(=O)n(Cc3cccc(OC)c3)c2n1	0%[11.4 µM]	2%	.	-3%[9.22 µM]
O=S(=O)(Nc1ccc2c(c1)OCCO2)c1cccc2nsnc12	-14%	-1%	8.6*	0%
Cc1nc2c(ccc3nc(NC(=O)c4ccc5c(c4)OCCO5)sc32)s1	0.79µM*	0%	0.29*	3%
COc1ccc(-c2nc(C#N)c(NCCc3ccccc3)o2)cc1OC	13µM*	5%[0.369 µM]	i	3%
O=C(Cn1cnnn1)Nc1ccccc1Cc1ccccc1	-1%	-1%	>57	4%
CCCCNc1nc(C)nc2c1nc(-c1ccccc1)n2C(C)CCCN(CC)CC (stereo unspecified)	.	-2%	.	.
O=C(Nc1ccccc1C(=O)NCCN1CCOCC1)c1ccco1	1%	-1%	>57	3%
COc1cc(OC)cc([C@H](CNc2ncnc3c2ncn3[C@@H]2O[C@@H](CO)[C@H](O)[C@@H]2O)c2ccccc2C)c1	-1%	2%	.	0%
COc1cccc(-n2nnc3c(=O)n(Cc4ccccc4Cl)cnc32)c1	-2%	2%[1.84 µM]	6.9*	2%
Cc1ccc(Nc2nc(C3CC3)cs2)cc1	7.9µM*	0%	.	.
O=C(c1cc(-c2ccc(Cl)cc2)on1)N1CCOCC1	13µM*	-8%	.	2%
Cc1ccc(C)c(-c2nc3ccc(N)cc3[nH]2)c1	-17%	-1%	>57	1%
COc1cccc(-c2cc(NCc3cccs3)ncn2)c1	-17%[2.29 µM]	1%	.	-3%[9.22 µM]
C[C@@](N)(C(=O)O)c1ccc(P(=O)(O)O)cc1	0%	.	.	0%
CNNCc1ccc(C(=O)NC(C)C)cc1	1%[25.5 µM]	-2%[20.6 µM]	.	2%[20.6 µM]
CCCCOC(=O)Nc1nc2ccc(OC)cc2s1	-1%	-2%[0.0738 µM]	.	-2%
SMILES	FLuc inh	HBB splice mod	PK Bst	GFP derepression
CC(C)(C)c1ccc(-c2cc(N)n[nH]2)cc1	13µM*	0%	.	.
CCCCn1c2c(c3ccccc31)CCc1nonc1-2	2%	0%	.	.
Cc1ccc(S(=O)(=O)N2CCC(C(=O)NCCCN3CCCCCC3)CC2)cc1	-1%	1%[57.5 µM]	10*	4%
C[C@@H]1C[C@H](C)CN(S(=O)(=O)c2cc(Cl)c(Oc3ccc([N+](=O)[O-])cc3Cl)c(Cl)c2)C1	2%[11.4 µM]	1%[9.22 µM]	.	0%[9.22 µM]
N#Cc1nc(-c2ccc(OCc3ccccc3Cl)cc2)oc1NCCCn1ccnc1	0%	-5%[0.369 µM]	2.6*	0%
C[C@@H]1NCC[C@H](CC(=O)O)[C@H]1CC(=O)O	2%[11.4 µM]	0%[9.22 µM]	.	-2%[9.22 µM]
COc1ccc2c(c1)[C@]1(C)CCC[C@](C)(CO)[C@@H]1CC2	3%[11.4 µM]	.	.	0%[9.22 µM]
COc1ccc(Br)cc1CNC(=O)C1CCCN(S(C)(=O)=O)C1 (stereo unspecified)	10µM*	-2%	5.4*	-2%
CCCCCCCCCCCCC1CO1 (stereo unspecified)	.	0%	.	.
COc1ccc(NC(=O)Nc2nnc(N3CCCCC3C)s2)cc1OC (stereo unspecified)	16µM*	-1%	.	.
O=C(Nc1cccnc1)c1cc(-c2ccc3c(c2)OCO3)on1	0.79µM*	0%	.	-1%
CCc1nnc(NC(=O)CSc2nnc(-c3ccc(O)cc3)n2-c2ccccc2)s1	2%	0%[57.5 µM]	>57	2%
COc1cccc(C(=O)NC2=NCCS2)c1	16µM*	0%[57.5 µM]	i	6%
CC(C)CO/N=C1/C[C@@H](O)[C@@H](O)[C@@H]2[C@@H]3C(=O)N(C4CCCCC4)C(=O)[C@H]3CC[C@@H]12	-2%[11.4 µM]	1%[9.22 µM]	.	.
CCCNC(=O)OC[C@@H]1O[C@H](CCO/N=C\[C@@H](OC)[C@H](C)/C=C\CC(=O)OC)C=C[C@@H]1Oc1ccc(OC)cc1	-2%[11.4 µM]	4%[9.22 µM]	.	.
